Assay [1] in a line: ATG_XTT_Cytotoxicity: Cytotoxicity Assessment in the Attagene TRANS-FACTORIAL HepG2 Assay (AID 2283584). The method in brief: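 XTT readout of cell number in transfected HepG2 cells, 24 h post-dosing; DMSO serves as negative control and baseline, with activity taken as loss of viability signal.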
Read-out in assay [2]: Cellular tumor antigen p53 (Homo sapiens) (UniProt P04637)
The experiment in a line: LTEA_HepaRG_TP53: Life Technologies and Expression Analysis (LTEA) Assay for Tumor Protein P53 (TP53) using HepaRG (AID 2283537; active = hit-call score of the fitted dose curve at least 0.9, where 1 is the maximum; inactive = score below 0.9). To be noted: mRNA level, 48 h; actives raise or lower the signal. An outline of the steps:
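HepaRG, 48 h exposure, top 100 uM, half-log 8-point, 0.5% DMSO vehicle, duplicates. Read: TP53 mRNA by TaqMan qRT-PCR, normalised to ACTB/GAPDH/POLR2A; bidirectional fit vs DMSO.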

Read-out in assay [3]: UDP glucuronosyltransferase (UGT1A1), UGT1A1 (gene 54658)
The experiment in a line: LTEA_HepaRG_UGT1A1: Life Technologies and Expression Analysis (LTEA) Assay for UDP glucuronosyltransferase (UGT1A1) using HepaRG (AID 2283538; active = hit-call score of the fitted dose curve at least 0.9, where 1 is the maximum; inactive = score below 0.9). To be noted: mRNA level, 48 h; actives raise or lower the signal. An outline of the steps:
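Cells are plated, cultured 48 h, switched to serum-free induction medium, then dosed 48 h at eight concentrations (max 100 uM, 0.5% DMSO). RNA is isolated and UGT1A1 expression measured by qRT-PCR; changes versus DMSO are fitted in both directions.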

Read-out in assay [4]: UDP glucuronosyltransferase (UGT1A6), UGT1A6 (gene 54578)
The experiment in a line: LTEA_HepaRG_UGT1A6: Life Technologies and Expression Analysis (LTEA) Assay for UDP glucuronosyltransferase (UGT1A6) using HepaRG (AID 2283539; active = hit-call score of the fitted dose curve at least 0.9, where 1 is the maximum; inactive = score below 0.9). Conditions: mRNA level, 48 h; actives raise or lower the signal. An outline of the steps:
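qRT-PCR readout of UGT1A6 mRNA (normalized to ACTB/GAPDH/POLR2A) in differentiated HepaRG cells after 48 h chemical exposure; 8 concentrations, top 100 uM, half-log steps, 0.5% DMSO. Bidirectional curve fit relative to DMSO baseline.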

Read-out in assay [5]: X-box binding protein 1 (XBP1), XBP1 (gene 7494)
The experiment in a line: LTEA_HepaRG_XBP1: Life Technologies and Expression Analysis (LTEA) Assay for X-box binding protein 1 (XBP1) using HepaRG (AID 2283540; active = hit-call score of the fitted dose curve at least 0.9, where 1 is the maximum; inactive = score below 0.9). To be noted: mRNA level, 48 h; actives raise or lower the signal. The method in brief: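 HepaRG, 48 h exposure, 8-pt half-log CRC top 100 uM, 0.5% DMSO vehicle, duplicates. Readout: TaqMan qRT-PCR of XBP1 mRNA, housekeeping-normalised (ACTB/GAPDH/POLR2A); bidirectional fit vs DMSO baseline.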

Assay [6] in a line: LTEA_HepaRG_LDH_cytotoxicity: Cytotoxicity Assessment in the Life Technologies and Expression Analysis (LTEA) Assay (AID 2283563). The method in brief: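 HepaRG (human liver line), 48 h exposure, 8-pt half-log series from 100 uM, 0.5% DMSO vehicle, duplicates. Read-out: LDH in spent medium. Positive-direction fit vs DMSO baseline.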
For assay [7], the target named is Cellular tumor antigen p53 (Homo sapiens) (UniProt P04637). The experiment in a line: TOX21_p53_BLA_p2_ratio: Tox21 HCT-116 p53 Agonism Beta-lactamase Assay, Ratio, Phase 2 (AID 2283592). The method in brief:
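Readout: blue/green (460/530 nm) FRET emission ratio after 2 h CCF4-AM loading at room temperature, excitation 405 nm. HCT116 p53 bla cells, 16 h compound exposure at 37C, 5% CO2; agonist direction fitted against DMSO baseline.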

The target is the same in assay [8]. Description: TOX21_p53_BLA_p3_ratio: Tox21 HCT-116 p53 Agonism Beta-lactamase Assay, Ratio, Phase 3 (AID 2283596). An outline of the steps: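 Cells were seeded at 4000/well, rested 5 h at 37C, then dosed with DMSO compound solutions (217-fold dilution) for 16 h. CCF4-AM substrate was loaded for 2 h at room temperature, and the 460/530 nm emission ratio was fitted for gain of signal versus DMSO.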

The target is the same in assay [9]. The experiment in a line: TOX21_p53_BLA_p5_ratio: Tox21 HCT-116 p53 Agonism Beta-lactamase Assay, Ratio, Phase 5 (AID 2283599). An outline of the steps:
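HCT-116 p53-bla cells (4000/well) plated 5 h, dosed with compound (217-fold DMSO dilution) for 16 h at 37 C; CCF4-AM substrate 2 h at room temperature. Activity is the 460/530 nm emission ratio (405 nm excitation), fitted in gain-of-signal direction versus DMSO.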

Assay [10] can be described thus: TOX21_p53_BLA_p5_viability: Viability Assessment in the Tox21 HCT-116 p53 Agonism Beta-lactamase Assay, Phase 5 (AID 2283600). An outline of the steps:
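ATP luminescence (CellTiter-Glo, 30 min, RT) served as the viability read-out, with loss of signal indicating cytotoxicity. Compounds in DMSO were pinned at a 217-fold dilution onto 4000 cells/well and incubated 16 h, 37C.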

The target of assay [11] is Cellular tumor antigen p53 (Homo sapiens) (UniProt P04637). The experiment in a line: TOX21_p53_BLA_p4_ratio: Tox21 HCT-116 p53 Agonism Beta-lactamase Assay, Ratio, Phase 4 (AID 2283601). An outline of the steps:
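HCT-116 p53 beta-lactamase reporter cells (4000/well) preincubated 5 h, then compound (217-fold dilution of DMSO stock) for 16 h at 37C. CCF4-AM substrate added 2 h at room temperature; 460/530 nm emission ratio fitted upward versus DMSO.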

Assay [12] can be described thus: Tanguay_ZF_120hpf_MORT_legacy: (Legacy) Oregon State University Tanguay Lab 120 Hour Post-fertilization zebrafish Assay for Mortality (AID 2283633). An outline of the steps: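 Brightfield scoring of embryo death (binary) at 24 and 120 hpf; static exposure 6–120 hpf, 28C, sealed and foil-covered. Pronase-dechorionated 5D wild-type larvae, single embryo per well. DMSO 0.64% v/v; trimethyltin chloride 5uM positive control.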

A short description of assay [13]: Tanguay_ZF_120hpf_YSE_legacy: (Legacy) Oregon State University Tanguay Lab 120 Hour Post-fertilization zebrafish Assay for Yolk Sac Edema (AID 2283634). The method in brief:
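Binary brightfield scoring of yolk sac edema at 120 hpf; DMSO baseline, gain-of-signal fitting. Dechorionated 5D larvae, one per well, static exposure 6–120 hpf, 28C, 0.64% DMSO. Dead embryos not scored.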

A short description of assay [14]: Tanguay_ZF_120hpf_AXIS_legacy: (Legacy) Oregon State University Tanguay Lab 120 Hour Post-fertilization zebrafish Assay for Body Axis Malformation (AID 2283635). The method in brief:
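Embryos: 5D wild-type, pronase-dechorionated 4 hpf; static exposure 6–120 hpf, 28C, sealed, dark, 1 embryo/well, 0.64% DMSO. 120 hpf axis malformation scored present/absent; dead embryos excluded. Analysed as gain of signal vs DMSO.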

A short description of assay [15]: Tanguay_ZF_120hpf_SNOU_legacy: (Legacy) Oregon State University Tanguay Lab 120 Hour Post-fertilization zebrafish Assay for Snout Malformation (AID 2283637). The method in brief: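 Binary brightfield scoring of snout malformation at 120 hpf. Dechorionated 5D wild-type embryos, one per well, static exposure from 6 hpf at 28C, sealed and dark; final DMSO 0.64% (vol/vol), DMSO as baseline; 5uM trimethyltin chloride positive control.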

Assay [16] is described as follows: Tanguay_ZF_120hpf_JAW_legacy: (Legacy) Oregon State University Tanguay Lab 120 Hour Post-fertilization zebrafish Assay for Jaw Malformation (AID 2283638). An outline of the steps:
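Binary jaw-malformation calls at 120 hpf by brightfield imaging; DMSO (0.64% v/v) = baseline. Embryos: 5D wild-type, pronase-dechorionated, one per well from 6 hpf, static exposure, 28C, sealed, dark.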

Assay [17] can be described thus: TOX21_p53_BLA_p2_viability: Viability Assessment in the Tox21 HCT-116 p53 Agonism Beta-lactamase Assay, Phase 2 (AID 2283591).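 Note: actives lower the ATP signal meaning cytotoxicity.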 An outline of the steps: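 HCT116 p53-bla cells, 4000/well, dosed after 5 h plating (217-fold dilution of DMSO stocks) and incubated 16 h at 37C. Viability taken as cellular ATP by CellTiter-Glo luminescence after 30 min RT; signal loss marks cytotoxicity.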

A short description of assay [18]: TOX21_p53_BLA_p3_viability: Viability Assessment in the Tox21 HCT-116 p53 Agonism Beta-lactamase Assay, Phase 3 (AID 2283593).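 Note: cells exposed to compound for 16 h before reading.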 An outline of the steps:
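HCT116 cells, 4000/well, dosed 5 h after plating by pin transfer (217-fold dilution from DMSO stock) and incubated 16 h at 37C, 5% CO2. Viability read as ATP luminescence with CellTiter-Glo after 30 min at room temperature.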

Assay [19] can be described thus: TOX21_p53_BLA_p4_viability: Viability Assessment in the Tox21 HCT-116 p53 Agonism Beta-lactamase Assay, Phase 4 (AID 2283597).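 Note: hits lower the luminescence signal meaning cytotoxicity.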 The method in brief: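 ATP content by CellTiter-Glo luminescence, 30 min RT, read after the beta-lactamase ratio step. Cells: HCT116, 4000/well, compound added after 5 h, exposure 16 h at 37C. Signal loss = reduced viability.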
Assay [20] in a line: Tanguay_ZF_120hpf_EYE_legacy: (Legacy) Oregon State University Tanguay Lab 120 Hour Post-fertilization zebrafish Assay for Eye Malformation (AID 2283636).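 Note: binary presence or absence of eye malformation scored by brightfield in 120 hpf larvae.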 An outline of the steps: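 5D wild-type embryos, pronase-dechorionated at 4 hpf; static exposure 6–120 hpf, 28C, dark; DMSO 0.64% final; 5uM trimethyltin chloride positive control. Binary eye-defect scoring at 120 hpf; dead embryos not scored.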

Results on 35 molecules are retold here after PubChem BioAssay (EPA / NIEHS).

Records with an inconclusive call do not appear. Activity calls are given as the source filed them. Rule for the calls, unless noted: active = hit-call score of the fitted dose curve at least 0.9, where 1 is the maximum; inconclusive = response in the unintended direction; inactive = score below 0.9.

Cellular tumor antigen p53 (Homo sapiens), sequence (P04637 whole entry, looked up): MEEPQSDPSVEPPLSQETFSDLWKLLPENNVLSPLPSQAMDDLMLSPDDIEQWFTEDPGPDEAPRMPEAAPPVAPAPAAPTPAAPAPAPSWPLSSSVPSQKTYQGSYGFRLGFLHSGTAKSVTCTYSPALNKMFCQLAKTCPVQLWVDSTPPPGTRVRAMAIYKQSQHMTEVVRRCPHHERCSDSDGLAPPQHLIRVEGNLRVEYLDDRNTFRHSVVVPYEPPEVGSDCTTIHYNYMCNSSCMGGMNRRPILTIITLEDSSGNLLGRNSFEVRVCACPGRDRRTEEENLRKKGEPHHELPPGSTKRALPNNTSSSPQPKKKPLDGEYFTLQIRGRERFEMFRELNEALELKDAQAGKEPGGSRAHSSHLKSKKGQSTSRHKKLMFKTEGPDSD

Turning to `CC(C)c1ccc2ncccc2c1`, the call in assay [1] was inactive.

On to `Cc1ccc([N+](=O)[O-])cc1N`, for which the call in [2], in assay [4], in [5], in assay [6], in [1] and in assay [7] was inactive. Moreover, the outcome in assay [8], in assay [9], in assay [10], in assay [11], in assay [12] and in assay [13] was inactive. The call in assay [14], in [15] and in assay [16] was inactive. The half-maximal activity concentration (AC50) in assay [3] was 50 µM (active).

With `CCCCCCCC(=O)OCC`, in [1], the result was inactive.

In the case of `CC=C(C)C(C)=O`, the molecule was called inactive in assay [1].

Take `CC(C=O)c1ccccc1` (configuration not stated): the outcome in [1] was inactive.

As for `CCOC(=O)OC(=O)OCC`, the molecule was classed as inactive in [1].

For the molecule `c1ccc(-c2nc3ccccc3[nH]2)cc1`, in assay [1], the call was inactive.

For the molecule `CCC(C)c1ccccc1` (configuration not stated), the result in [1] was inactive.

`CCC(C)C(=O)OC` (configuration not stated): in assay [1], the outcome was inactive.

In the case of `C=CC(=O)NCOCCCC`, the call in assay [1] was inactive.

Consider `O=C(Oc1ccccc1)c1ccccc1O`, for which the outcome in assay [1] was inactive.

`Nc1cccc(N)n1`: the outcome in assay [1] was inactive.

Turning to `CC(c1cc(C(C)(C)C)cc(C(C)(C)C)c1O)c1cc(C(C)(C)C)cc(C(C)(C)C)c1O`, the molecule was called inactive in assay [1].

On to `Cn1cccc1`, for which the outcome in assay [1] was inactive.

With `CC1(C)C(=O)N(CO)C(=O)N1CO`, in assay [1], the outcome was inactive.

For the molecule `Nc1nc(N)nc(-c2ccccc2)n1`, the molecule was called inactive in [1].

Consider `Nc1ccc(Cl)c(N)c1`, for which the molecule was classed as inactive in assay [1].

In the case of `C1CNCCN1`, the result in [2], in [3], in assay [4], in assay [5], in assay [6] and in [1] was inactive. The outcome in [17], in [7], in assay [18], in assay [8], in assay [19] and in assay [9] was inactive. Further, the molecule was classed as inactive in assay [10], in assay [11], in assay [12], in [13], in assay [14] and in [20]. In addition, the call in [15] and in assay [16] was inactive.

In the case of `Cc1c(O)cccc1O`, in [1], the call was inactive.

Regarding `CC(C)=NNC(N)=S`, the molecule was called inactive in [1].

Take `CCCSSCCC`: in assay [1], the call was inactive.

Turning to `COC(=O)C=Cc1ccccc1`, the result in assay [1] was inactive.

In the case of `N#Cc1ccc(C(c2ccc(C#N)cc2)n2cncn2)cc1`, the molecule was called inactive in assay [1].

Take `CCOC(=O)CC(=O)c1ccccc1`: the molecule was called inactive in assay [1].

Take `CCC1(C)C(=O)N(Cl)C(=O)N1Cl` (configuration not stated): the call in assay [1] was inactive.

On to `Cc1c(Cl)cccc1Cl`, for which the result in assay [1] was inactive.

As for `Nc1ccc(C(=O)O)cc1`, the call in [2], in assay [3], in assay [4], in [5], in assay [6] and in [1] was inactive. The result in [17], in assay [7], in [8], in [9], in assay [10] and in [11] was inactive. The call in assay [12], in assay [14], in assay [15] and in assay [16] was inactive.

Take `CC1(C)CC(O)CC(C)(C)N1[O]`: the molecule was classed as inactive in [1].

On to `CCCCCCCCC(CO)CCCCCC` (configuration not stated), for which the molecule was called inactive in [1].

In the case of `CC/C=C\C/C=C\C/C=C\CCCCCCCC(=O)OC`, the molecule was classed as inactive in assay [1].

Take `CCCCCC1=CCCC1=O`: the call in assay [1] was inactive.

Consider `CCCCCCCCCCCCCc1ccccc1`, for which the outcome in [1] was inactive.

As for `CCc1cccc(C)c1N(C(=O)CS(=O)(=O)O)C(C)COC` (configuration not stated), the outcome in assay [1] was inactive.

For the molecule `C=CC(=O)NC(C)(C)C`, in assay [1], the molecule was called inactive.

As for `O=C(Cl)c1c(Cl)c(Cl)c(C(=O)Cl)c(Cl)c1Cl`, the call in assay [1], in assay [17], in assay [7], in assay [18], in assay [8] and in [19] was inactive. Moreover, the outcome in assay [9], in assay [10] and in [11] was inactive.

As a reminder, the AC50 is the midpoint of the concentration-response curve, whichever way the signal moves.
